Only a selection was taken, and hits are over-represented in it overall.
IDE exosite FP: insulin-degrading enzyme (human) exo-site inhibition. P14735. purified IDE, FL-6b probe fluorescence polarization; active compounds read low. z-score at 20 µM. 6.3% of 17,000 active;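 active = z-score of -3 or lower, meaning strong loss of probe binding signal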;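 note: His-tagged human IDE residues 42-1019 made in E. coli with 30 nM FL-6b probe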
Target sequence (P14735 42-1019 limits assumed): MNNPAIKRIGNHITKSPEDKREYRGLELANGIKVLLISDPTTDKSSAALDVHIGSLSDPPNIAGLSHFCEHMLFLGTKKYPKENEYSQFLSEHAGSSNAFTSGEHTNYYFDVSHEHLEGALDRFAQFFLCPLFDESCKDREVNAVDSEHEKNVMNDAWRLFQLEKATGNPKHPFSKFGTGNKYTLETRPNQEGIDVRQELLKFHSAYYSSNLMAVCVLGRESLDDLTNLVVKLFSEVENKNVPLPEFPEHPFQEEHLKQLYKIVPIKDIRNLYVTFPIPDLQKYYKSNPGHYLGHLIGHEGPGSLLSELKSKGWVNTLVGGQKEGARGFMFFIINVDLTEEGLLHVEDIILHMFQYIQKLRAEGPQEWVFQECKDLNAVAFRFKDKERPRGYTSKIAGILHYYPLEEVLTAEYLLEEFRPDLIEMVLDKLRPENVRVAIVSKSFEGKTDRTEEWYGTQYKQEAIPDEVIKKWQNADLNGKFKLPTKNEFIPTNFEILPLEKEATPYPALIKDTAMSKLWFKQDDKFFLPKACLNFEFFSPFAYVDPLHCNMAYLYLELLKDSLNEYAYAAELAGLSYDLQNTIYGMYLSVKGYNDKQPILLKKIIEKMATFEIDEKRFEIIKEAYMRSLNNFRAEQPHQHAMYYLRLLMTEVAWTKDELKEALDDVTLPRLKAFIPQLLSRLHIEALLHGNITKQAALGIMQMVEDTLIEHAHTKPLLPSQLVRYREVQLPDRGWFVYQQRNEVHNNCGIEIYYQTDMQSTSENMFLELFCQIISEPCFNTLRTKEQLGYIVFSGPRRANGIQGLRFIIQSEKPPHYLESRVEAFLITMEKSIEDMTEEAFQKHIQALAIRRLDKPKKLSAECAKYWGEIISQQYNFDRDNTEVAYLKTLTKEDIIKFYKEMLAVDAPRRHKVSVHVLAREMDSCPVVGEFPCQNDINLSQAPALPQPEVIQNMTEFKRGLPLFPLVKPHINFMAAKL
Of the large screens only hits and unclear results are named; the others gave an inactive call.

CN(C)C(=O)c1ccc(-c2ccc([C@@H]3[C@H]4CN(C(=O)C5CCCC5)CC(=O)N4[C@H]3CO)cc2)cc1	none
Cc1ccccc1-c1cnc2c(c1)C(=O)N([C@@H](C)CO)C[C@H](C)[C@@H](CN(C)Cc1ccccc1F)O2	none
C[C@@H]1CN([C@@H](C)CO)C(=O)CCCn2nncc2CO[C@H]1CN(C)C(=O)NC1CCCC1	none
CN(C)C(=O)c1ccc(-c2ccc(C3[C@@H]4CN(Cc5nccs5)C[C@H]3N4)cc2)cc1 (stereo not given in full)	none
COc1ccccc1-c1ccccc1[C@H]1[C@@H](C#N)N(C(=O)C2CCC2)[C@H]1CO	none
O=C(c1ccccc1)N1CC(=O)N2[C@@H](CO)[C@H](c3ccc(C#Cc4ccccc4)cc3)[C@@H]2C1	IDE exosite FP -3.8
O=C(c1ccc(F)cc1)N1CCCCN2[C@H](CO)[C@H](c3ccc(C#CC4(O)CCCC4)cc3)[C@@H]2C1	none
CC(=O)N1CCCCN2[C@H](CO)[C@H](c3ccc(-c4ccc(C)cc4)cc3)[C@H]2C1	none
O=C(c1cccc(F)c1)N1CCCCN2[C@H](C1)[C@@H](c1ccc(-c3cccnc3)cc1)[C@@H]2CO	none
COc1ccc2c3c([nH]c2c1)[C@H](CO)N(Cc1ccccc1)CC31CCN(C(=O)NC(C)C)CC1	none
C/C=C/c1ccc([C@H]2[C@@H](CO)N[C@@H]2CNC(=O)CC2CC2)cc1	none
O=C(Nc1ccccc1F)N1CCCCN2[C@H](CO)[C@H](c3ccc(C#Cc4ccccc4)cc3)[C@H]2C1	none
O=S(=O)(Cc1ccccc1)N1CCCCN2[C@@H](CO)[C@@H](c3ccc(C#Cc4ccccc4)cc3)[C@@H]2C1	none
O=C(NC1CCCC1)N1CCCCN2[C@H](C1)[C@H](c1ccc(/C=C/c3ccccc3)cc1)[C@@H]2CO	IDE exosite FP -13
O=C(CN1CCOCC1)N1CCCCN2[C@H](CO)[C@@H](c3ccc(C#Cc4ccccc4)cc3)[C@H]2C1	IDE exosite FP -3.3
CCS(=O)(=O)N1[C@H](C#N)[C@@H](c2ccc(C3=CCCCC3)cc2)[C@H]1CO	none
CCC(=O)N1CC(=O)N2[C@H](C1)[C@H](c1ccc(C#Cc3cccnc3)cc1)[C@@H]2CO	IDE exosite FP -3
COc1cccc(S(=O)(=O)N2CCCCN3[C@@H](CO)[C@@H](c4ccc(-c5ccccc5)cc4)[C@@H]3C2)c1	none
COc1ccccc1NC(=O)N1[C@H](C#N)[C@@H](c2ccccc2)[C@@H]1CO	none
CCC(=O)NC[C@H]1[C@H](c2ccc(C3=CCCC3)cc2)[C@H](CO)N1C(=O)C1CC1	none
O=S(=O)(c1ccc(F)cc1)N1CCCCN2[C@H](CO)[C@H](c3ccc(C#CC4CC4)cc3)[C@H]2C1	none
CCS(=O)(=O)Nc1ccc2c(c1)C(=O)N(C)[C@H]1CC[C@@H](CC(=O)NCc3ccc(OC)cc3)O[C@H]1CO2	none
COCC#Cc1ccc([C@@H]2[C@@H](CO)N3C(=O)CN(C(=O)Nc4ccc(F)cc4)C[C@H]23)cc1	none
COCC(=O)N1CCCCN2[C@H](CO)[C@H](c3ccc(-c4ccc(C)cc4)cc3)[C@H]2C1	none
O=C1CN(Cc2ccc(F)cc2)C[C@H]2[C@H](c3ccc(-c4ccccc4F)cc3)[C@@H](CO)N12	none
COc1ccccc1C#Cc1ccc([C@H]2[C@@H](CO)N3CCCCN(CCC(F)(F)F)C[C@H]23)cc1	IDE exosite FP -12
O=C(Nc1ccccc1F)N1CC(=O)N2[C@H](C1)[C@H](c1ccc(C#Cc3ccccc3)cc1)[C@@H]2CO	IDE exosite FP -4.1
N#C[C@@H]1[C@H](c2ccccc2-c2cccc(F)c2)[C@@H](CO)N1C(=O)NC1CCCCC1	none
COc1ccc(-c2ccc(C3[C@H]4CNC[C@@H]3N4C(=O)Nc3ccc(C(F)(F)F)cc3)cc2)cc1 (stereo not given in full)	none
Cc1cccc(-c2ccc([C@@H]3[C@H]4CN(S(=O)(=O)c5cccs5)CCCCN4[C@H]3CO)cc2)c1	none
CN(C)C(=O)c1cccc(-c2ccc([C@@H]3[C@@H](C#N)N(C(=O)C4CC4)[C@H]3CO)cc2)c1	none
N#C[C@H]1[C@H](c2ccc(-c3ccccc3F)cc2)[C@H](CO)N1C(=O)C1CCC1	IDE exosite FP -3.1
O=C(NC1CCCC1)N1CCCCN2[C@H](CO)[C@@H](c3ccc(/C=C/c4ccccc4)cc3)[C@H]2C1	IDE exosite FP -4.2
COCC(=O)N(C[C@H]1N[C@@H](CO)[C@@H]1c1ccc(-c2cccnc2)cc1)C(C)C	none
CN1C(=O)c2cc(NC(=O)c3ccc4c(c3)OCO4)ccc2OC[C@H]2O[C@H](CC(=O)O)CC[C@H]21	none
O=C(Nc1cccc(F)c1)N1CCCCN2[C@H](CO)[C@H](c3ccc(C#Cc4cccnc4)cc3)[C@@H]2C1	none
COc1ccc2c3c(n(C)c2c1)[C@H](CO)NCC31CN(S(=O)(=O)c2ccc(C)cc2)C1	none
CO[C@@H]1CN(C)C(=O)c2cc(NS(=O)(=O)c3ccc(Cl)cc3)ccc2OC[C@@H](C)N(C(=O)NC(C)C)C[C@@H]1C	none
C/C=C/c1ccc([C@H]2[C@@H](CO)N3CCCCN(S(=O)(=O)c4cccc(C)c4)C[C@@H]23)cc1	none
Cc1cccc(-c2ccc([C@H]3[C@@H](CO)N4CCCCN(S(=O)(=O)c5cccc(C)c5)C[C@@H]34)cc2)c1	none
COc1cccc(-c2ccc([C@H]3[C@@H](CO)N4CCCCN(C(=O)c5ccc(F)cc5)C[C@@H]34)cc2)c1	none
O=C(c1ccccn1)N1C[C@H]2[C@@H](c3ccccc31)[C@H](CO)N2C(=O)C1CCCCC1	none
OC[C@H]1[C@H](c2ccc(-c3ccc(F)cc3)cc2)[C@@H]2CN(Cc3cccnc3)CCCCN12	none
Cc1cccc(-c2ccc([C@@H]3[C@H](CO)N4CCCCN(C(=O)NC(C)C)C[C@@H]34)cc2)c1	IDE exosite FP -11.1
Cc1ccccc1-c1ccc([C@H]2[C@H]3CN(C(=O)CN4CCOCC4)CCCCN3[C@H]2CO)cc1	none
CCCC#Cc1ccc([C@@H]2[C@H]3CN(Cc4cncnc4)CCCCN3[C@H]2CO)cc1	none
COc1ccccc1CNC(=O)C[C@@H]1C[C@@H]2c3cc(NC(=O)C4CCC4)ccc3O[C@@H]2[C@H](CO)O1	none
COc1ccc(-c2ccc([C@@H]3[C@H]4CN(C(=O)NC(C)C)CCCCN4[C@H]3CO)cc2)cc1	IDE exosite FP -6.6
CN1CCCCN2[C@H](CO)[C@H](c3ccc(-c4ccc(F)cc4)cc3)[C@H]2C1	none
CC(C)NC(=O)N1CCCCN2[C@H](C1)[C@@H](c1ccc(Br)cc1)[C@@H]2CO	none
OC[C@@H]1[C@@H](c2ccc(-c3ccc(F)cc3)cc2)[C@@H]2CN(Cc3cccnc3)CCCCN12	none
CCc1cnc(N2[C@@H](C#N)[C@@H](c3ccc(C#Cc4ccccc4F)cc3)[C@@H]2CO)s1	none
COc1ccccc1-c1ccc([C@@H]2[C@@H](CO)N3CCCCN(Cc4ccncc4)C[C@H]23)cc1	IDE exosite FP -4.2
COc1cccc(C#Cc2ccc([C@H]3[C@@H](C#N)N(C(=O)C4CCC4)[C@@H]3CO)cc2)c1	none
O=C(C1CCOCC1)N1CC(=O)N2[C@H](C1)[C@H](c1ccc(-c3ccccc3F)cc1)[C@@H]2CO	none
Cc1noc(C)c1NC(=O)N(C)C[C@@H]1Oc2ccc(NC(=O)CCCN(C)C)cc2C(=O)N([C@H](C)CO)C[C@H]1C	none
Cc1cccc(-c2ccc([C@@H]3[C@@H](CO)N4CCCCN(C(=O)c5ccncc5)C[C@H]34)cc2)c1	IDE exosite FP -3.1
CCC(=O)N1CC(=O)N2[C@H](CO)[C@@H](c3ccc(C#Cc4cccc(OC)c4)cc3)[C@H]2C1	IDE exosite FP -4.2
O=C(c1cnccn1)N1CC(=O)N2[C@H](CO)[C@@H](c3ccc(-c4ccc(F)cc4)cc3)[C@@H]2C1	none
